Glioma ERSR ind: induces the endoplasmic reticulum stress response in human glioma cells | U87-MG GRP78 promoter luciferase reporter, 16 h | Potency, µM, without a hit: at the highest dose activation, most hits filed as activators | 420,000 tested, 0.02% active; also: series mostly up to about 76 µM; % of control where 0% means no effect; nearly all actives have a fitted effect of over 35% in size
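ERSR induction read as luciferase luminescence (Bright-Glo, 10 min at room temperature) in stably transfected human U87-MG glioma cells exposed to compounds for 16 h, using GRP78 as sensor.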
VDR inhibitor: vitamin D3 receptor (human) inhibition | P11473 | VDR-SRC2-3 peptide fluorescence polarization, 2 h | Potency, µM, for the others: max response, negative = inhibition, most hits filed as inhibitors | 400,000 tested, 0.93% active | AID 504847; also: % is scaled to controls: 0 for no effect and ±100 for the full control effect
Target sequence (P11473 whole entry, looked up): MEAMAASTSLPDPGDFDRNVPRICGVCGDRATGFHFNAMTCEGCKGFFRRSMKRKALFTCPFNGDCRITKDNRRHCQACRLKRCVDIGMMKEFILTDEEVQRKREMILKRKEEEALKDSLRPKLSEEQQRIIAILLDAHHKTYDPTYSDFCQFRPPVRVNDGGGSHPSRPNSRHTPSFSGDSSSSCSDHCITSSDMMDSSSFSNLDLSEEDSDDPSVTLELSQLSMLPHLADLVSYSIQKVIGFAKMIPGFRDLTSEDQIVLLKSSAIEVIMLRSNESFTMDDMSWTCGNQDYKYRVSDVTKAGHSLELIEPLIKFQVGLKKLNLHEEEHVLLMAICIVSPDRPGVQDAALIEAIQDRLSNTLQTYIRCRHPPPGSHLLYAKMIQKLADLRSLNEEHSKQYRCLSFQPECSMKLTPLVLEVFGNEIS
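The screen uses fluorescence polarization to detect compounds that interfere with recruitment of the SRC2-3 coactivator peptide to VDR; plates are read after 2 h at room temperature.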
Sfp PPTase inh: inhibitors of Bacillus subtilis Sfp phosphopantetheinyl transferase; Q9F4F7; Biochemical Sfp PPTase activity, qHTS; Potency, µM, inactives show largest response in the series, negative = inhibition, usual class: inhibitors; 310,000 tested, 3.5% active; AID 1490;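 also: the enzyme is Sfp with the accession as filed and its product quenches rhodamine fluorescence; 0% = enzyme reaction without inhibitor and -100% = no enzyme wells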
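With Hepes-Na pH 7.6 buffer containing 10 mM MgCl2, Sfp (15 nM) modified BHQ-2-YbbR (12.5 uM) using rhodamine-CoA (5 uM). Two reads 30 minutes apart at 525/598 nm yielded each well's rate.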
G9a inh: inhibitors of human histone lysine methyltransferase G9a | Q96KQ7 | G9a H3K9 monomethylation, AlphaScreen, 2 h | Potency, µM (titrated, usually from 102 µM), without a hit: top-dose activity, negative = inhibition, actives largely listed as inhibitors | 350,000 tested, 8.8% active | AID 504332; also: % is scaled to controls: 0 for no effect and ±100 for the full control effect; nearly all actives have a fitted effect of over 75% in size
Target sequence (Q96KQ7 913-1193 limits assumed): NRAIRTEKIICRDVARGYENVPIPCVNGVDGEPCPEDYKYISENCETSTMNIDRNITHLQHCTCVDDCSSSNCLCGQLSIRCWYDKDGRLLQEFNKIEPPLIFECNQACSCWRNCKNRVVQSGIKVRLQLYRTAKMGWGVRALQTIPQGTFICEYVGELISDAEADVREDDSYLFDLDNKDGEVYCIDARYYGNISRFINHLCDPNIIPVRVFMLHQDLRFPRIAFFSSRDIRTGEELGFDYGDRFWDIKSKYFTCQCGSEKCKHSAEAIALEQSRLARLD
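Compounds were preincubated with 20 nM G9a for 15 min, after which biotinylated H3K9 peptide (500 nM) and SAM (20 uM) started a 2 h room-temperature reaction. Monomethylated product was quantified by antibody-based AlphaScreen chemiluminescence.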
ALOX12 inh: ALOX12 (human) lipoxygenase inhibition | P18054 | purified 12hLO, xylenol orange hydroperoxide absorbance | Potency, µM (doses to about 108 µM), for the others: top-dose activity change, negative = inhibition, most hits filed as inhibitors | 580,000 tested, 1.1% active; also: % is scaled to controls: 0 for no effect and ±100 for the full control effect
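Hydroperoxide product was detected by ferrous iron/xylenol orange as the 573 to 405 nm absorbance ratio. Arachidonic acid at 40 uM (final) was turned over for 30 min at room temperature by 150 nM human 12hLO, pH 7.0 Hepes buffer, after 15 min compound preincubation.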
Active calls of the source: *; i = inactive; ? = inconclusive; nt = no result shown; ! = not confirmed by another sample; [ ] = another dose, or the depositor's remark. Shown is part of a subset that was picked to be rich in hits. Calls follow the shape of the dose curve; as a rule, active = well fitted curve in the direction sought with a large enough effect; inconclusive = small, poorly fitted or top-dose-only effect, or another doubt; inactive = no such curve, though single readings can be large; an effect the other way counts as inactive or inconclusive. Potency is read from the fitted curve at half-maximal effect.

SMILES	Glioma ERSR ind	VDR inhibitor	Sfp PPTase inh	G9a inh	ALOX12 inh
Fc1ccc(-c2nc(COc3ccc(Br)cc3)co2)cc1	nt	nt	nt	nt	-10%
O=C(c1cc2nc(-c3ccco3)cc(C(F)(F)F)n2n1)N1CCN(c2ccccn2)CC1	-5%	-2%	-14%	?	-1%
COCCn1c(C)cc(/C=C2\NC(=S)N(C)C2=O)c1C	9%	-5%	-9%	10µM*	?
CC(=O)Nc1nc(C(=O)O)cs1	-1%	5%	?	22µM*	?
CCCCn1c(N)c(N(CC(C)C)C(=O)c2cc(-c3ccco3)nc3ccccc23)c(=O)[nH]c1=O	-1%	-8%	nt	-4%[0.501 µM]	40µM*
O=C(c1ccncc1)N(c1ccc(N2CCOCC2)cc1)C(c1ccccc1)c1nc2ccccc2[nH]1 (stereo not drawn)	-2%	nt	nt	nt	11µM*
Cc1ccc(C2NC(=O)N(CC(=O)Nc3ccc(Br)cc3F)C3=C2C(=O)OC3)cc1 (stereo not drawn)	nt	nt	nt	nt	8.9µM*
COC(=O)C(C(=O)OC)C(c1ccc(Cl)cc1)C(C)C(=O)c1ccc(C)cc1 (stereo not drawn)	nt	nt	nt	nt	8%
CCOC(=O)C1(Cc2ccccc2F)CCCNC1 (stereo not drawn)	nt	nt	nt	nt	27%
CCc1ccc(N2C=C(C(=O)OC)C(c3ccccc3F)C(C#N)=C2N)cc1 (stereo not drawn)	nt	nt	nt	nt	45µM*
COc1cc(OC)c(OC)cc1/C=C1\CC(C)C/C(=C\c2cc(OC)c(OC)cc2OC)C1=O (stereo not drawn)	-9%	-3%	45µM*	32µM*	?
CCOC(=O)c1cnn(CCOC(=O)c2ccc(OC)cc2)c1NC(=O)c1ccc(OC)cc1	-3%	-6%	-16%	8%[59 µM]	2%
C=CCn1c(SCC(=O)Nc2sccc2C(N)=O)nc2ccc(Cl)cc2c1=O	5%	12%	45µM*	?	0%
NCCCC[C@@H]1NC(=O)c2cc([N+](=O)[O-])cc(I)c2SC[C@@H](C(N)=O)NC(=O)[C@H](CCC(N)=O)NC1=O	-3%	1%	9%	8.9µM*	?
O=C(Nc1ccc(Nc2ccccc2)cc1)C1CC1	7%	-15%	-12%	25µM*	8%
COc1ccc(NC(=O)c2ncoc2-c2ccc(OC)c(OC)c2)c(OC)c1	nt	nt	nt	nt	-4%
Nc1ncc(-c2ccccc2)c(-c2ccc(O)cc2O)n1	-7%	-1%	-12%	10%	0%
CC(=O)N=c1c(C#N)cc2c(=O)n3cccc(C)c3nc2n1Cc1ccco1	-3%	-18%	-21%	?	0%
Cc1ccc(NS(=O)(=O)c2ccc(-c3cnc(C)o3)cc2)c(Cl)c1	nt	nt	nt	nt	37%
O=C(CSc1n[nH]c(-c2ccco2)n1)Nc1ccc(F)cc1	-1%	6%	3%	6%	-3%
COC(=O)[C@@H]1[C@H]2C[C@H]3c4[nH]c5ccccc5c4CCN3C[C@@H]2CC[C@@H]1O	-5%	-6%	7%	21µM*!	-7%[22.9 µM]
N#CC1(NC(=O)CSc2ccc3c(c2)OCCCO3)CCCC1	nt	nt	nt	nt	-14%
S=C(NCCc1ccccc1)Nc1ccc(Cl)cc1	1%	-11%	2%	29%[59 µM]	?
CCCC(=O)NC(=S)c1c(C)n(C)n(-c2ccccc2)c1=O	-1%	-10%	-28%	45µM*	?
Cn1c2ccccc2c2nnc(SCCN3CCOCC3)nc21	-2%	10%	-13%	50µM*	-5%
SMILES	Glioma ERSR ind	VDR inhibitor	Sfp PPTase inh	G9a inh	ALOX12 inh
O=C(Cn1cnc2ccccc2c1=O)Nc1nc2ccccc2s1	-1%	-8%	-12%	45µM*	4%
CCc1cccc(NC(=O)Cn2c3[n+](c4ccc(C(F)(F)F)cc42)CCCCC3)c1	-1%	-26%	-41%	5.6µM*	?
CN(C)CCCN=c1c2ccccc2n(C)c2[nH]c(=O)n(C)c(=O)c12	nt	nt	nt	nt	22µM*
NC(=O)c1ccc(NC(=O)COc2coc(CN3CCc4ccccc4C3)cc2=O)cc1	-3%	-2%	nt	50µM*	-7%
Cc1ccc(OCCn2ccnc2)c([N+](=O)[O-])c1	-1%	9%	-13%	32µM*	?
COc1ccc(-c2c(=O)n(OCc3ccccn3)c3ccccc3[n+]2[O-])cc1OC	-1%	-7%	-4%	?	-73%
CCCn1c(SCc2ccc(C(=O)OC)o2)nc2ccccc2c1=O	-6%	0%	-8%	47%	-18%
COc1ccc(-c2csc(NC(=O)Cn3cnc4c3c(=O)n(C)c(=O)n4C)n2)c2ccccc12	nt	nt	nt	nt	29%
CCOCC(=O)Nc1cc(S(=O)(=O)N2CCOCC2)ccc1N1CCCCC1	-4%	?	11µM*	7.1µM*	14%
Cc1cccc(OC[C@H]2C[C@@H](NC(=O)c3ccc(C#N)cc3)[C@H](O)[C@@H]2O)n1	nt	nt	nt	nt	25µM*
CCCCn1c(N)c(N(C(=O)c2cc(CCC)c(C)s2)C2CCCC2)c(=O)[nH]c1=O	nt	nt	nt	nt	24%
CC(=O)c1cccc(NC(=O)CN2C(=O)NC(c3ccc(C)cc3)C3=C2COC3=O)c1 (stereo not drawn)	nt	nt	nt	nt	34%
CSc1ccc(/C=N/Nc2nc(C)cc(=O)[nH]2)cc1	-2%	-1%	56µM*	1%	-1%
CCN1CCN(CC(O)COCc2ccccc2)CC1 (stereo not drawn)	1%	4%	3%	-40%[59 µM]	?
CC1(C)NC(=O)N(CC(=O)OCC(=O)NC(=O)c2ccccc2)C1=O	-3%	-8%	nt	40µM*	-12%
COc1cc(C2N(c3ccccc3)CCN2c2ccccc2)ccc1OC(C)=O	3%	8%	1%	-5%[59 µM]	2%
O=C(NCCc1cccc2cccnc12)NC1CCN(CC2CCCC2)CC1	nt	nt	nt	nt	5%
CCN(CC)CCNC(=O)c1ccc2c(c1)NC(=O)c1ccccc1S2	-3%	-20%	7%	45µM*	8%
CC(C)(C)NC(=O)C[C@@H]1CCNC[C@@H]1Cc1cc(-c2ccc(C(C)(C)C)cc2)on1	nt	nt	nt	nt	35µM*
COCC(=O)N1CCN(c2oc(-c3ccc(C)cc3)nc2S(=O)(=O)c2ccccc2)CC1	nt	nt	nt	nt	-72%
O=C(Nc1nnc2n1CCS2)c1ccc(F)cc1F	2%	15%	nt	2.2µM*	-5%
Cc1cccc(N=N/C(=C\O)C(=O)c2cccs2)c1	-11%	4%	-23%	28µM*	?
CC(C)n1c(=S)[nH]c2ccccc2c1=O	-1%	0%	-12%	-28%[12.7 µM]	?
Cc1cc(=O)[nH]c(NCCO)n1	0%	15%	22%	7%	0%
Cn1cccc1/C=N/N1CCN(Cc2ccccc2)CC1	1%	-1%	-23%	25µM*	?
CCOc1ccc(NC(=O)CN(C)Cc2cc(=O)n3c(-c4ccccc4)csc3n2)cc1OCC	-4%	-16%	1%	50µM*	-1%
Cc1ccc(/C=N/NC(=O)c2cccc(S(=O)(=O)Nc3ccccc3Cl)c2)s1	-4%	5%	0%	50µM*	-17%

Screening data: PubChem, National Center for Advancing Translational Sciences (NCATS)
